# Source: article PMC4336329 (PLoS ONE, 2015)
# Out of some 310,000 compounds screened, about 2,200 (0.71%) showed an effect of 50% or more. The effect is printed as a negative number. Many of the other results were omitted from the sample, so strong results are more common in it than they were.
# Target: human ether-à-go-go-related gene (hERG) potassium channel (human, UniProt Q12809)
# Assay: primary screen, population patch clamp on CHO cells stably expressing hERG; higher = less effect of the substance
# Sequence of human ether-à-go-go-related gene (hERG) potassium channel (Q12809 whole entry, looked up): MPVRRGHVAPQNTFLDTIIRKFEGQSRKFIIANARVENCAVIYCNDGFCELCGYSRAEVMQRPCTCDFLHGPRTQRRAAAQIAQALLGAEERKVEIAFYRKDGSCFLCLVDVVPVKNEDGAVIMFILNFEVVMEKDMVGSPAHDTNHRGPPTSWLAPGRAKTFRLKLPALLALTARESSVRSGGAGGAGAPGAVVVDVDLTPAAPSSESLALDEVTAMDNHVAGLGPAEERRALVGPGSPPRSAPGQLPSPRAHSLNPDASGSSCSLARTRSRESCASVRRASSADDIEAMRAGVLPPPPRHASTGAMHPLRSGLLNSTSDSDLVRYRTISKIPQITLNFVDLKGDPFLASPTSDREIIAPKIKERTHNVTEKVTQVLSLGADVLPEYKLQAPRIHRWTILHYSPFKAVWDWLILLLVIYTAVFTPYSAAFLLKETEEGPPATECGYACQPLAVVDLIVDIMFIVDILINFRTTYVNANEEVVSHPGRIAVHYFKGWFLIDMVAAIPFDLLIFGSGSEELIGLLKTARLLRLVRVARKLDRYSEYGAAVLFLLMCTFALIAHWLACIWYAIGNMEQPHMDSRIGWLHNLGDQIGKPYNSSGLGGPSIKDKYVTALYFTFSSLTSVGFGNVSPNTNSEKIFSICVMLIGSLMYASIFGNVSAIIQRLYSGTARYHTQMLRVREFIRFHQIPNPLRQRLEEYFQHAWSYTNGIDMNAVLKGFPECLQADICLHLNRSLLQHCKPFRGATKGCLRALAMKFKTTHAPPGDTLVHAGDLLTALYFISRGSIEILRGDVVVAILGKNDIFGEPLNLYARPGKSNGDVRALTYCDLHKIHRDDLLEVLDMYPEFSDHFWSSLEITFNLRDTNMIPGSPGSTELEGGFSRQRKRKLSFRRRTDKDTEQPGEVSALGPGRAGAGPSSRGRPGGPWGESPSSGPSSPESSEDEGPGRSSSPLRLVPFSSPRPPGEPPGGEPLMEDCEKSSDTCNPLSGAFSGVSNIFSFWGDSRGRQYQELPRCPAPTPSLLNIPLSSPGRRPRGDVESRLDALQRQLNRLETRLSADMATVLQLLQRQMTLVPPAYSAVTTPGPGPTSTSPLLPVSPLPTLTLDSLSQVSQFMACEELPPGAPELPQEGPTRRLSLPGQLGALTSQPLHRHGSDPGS
row,Structure (SMILES),"hERG current change (%, negative = inhibition) at 1uM"
1,O=C(NCCCn1ccnc1)/C(=C/c1ccc(F)cc1)NC(=O)c1ccccc1,-72.2%
2,O=C(c1ccco1)N1CCN(Cc2ccc(Cl)cc2)CC1,7.26%
3,CC(CCN1CCC(n2nccc2NC(=O)c2ccccc2Cl)CC1)c1ccccc1 (stereo not drawn),-85.1%
4,CCOC(=O)c1cnc2c(C)cccc2c1NCCc1ccc(OC)c(OC)c1,-4.73%
5,O=C(Nc1ccc(Cl)cn1)Nc1ccccc1F,0.928%
6,Cc1cccc(N2CCN(C(=O)c3cc4c(=O)[nH]c5ccccc5c4n3C)CC2)c1C,11.2%
7,COc1ccc(CC2(CO)CCN(C(=O)NCc3ccccc3)CC2)cc1,10.4%
8,Cc1ccc(OCc2cc(C(=O)NCC(C)(C)N3CCOCC3)no2)cc1C,4.83%
9,CCn1c(C)cc(C(=O)CSc2nnnn2C2CCCC2)c1C,-9.53%
10,CC1(C)CC(=O)c2cc(OCC(=O)NCCN3CCOCC3)ccc2O1,16.6%
11,COc1cc(OC)c(NC(=O)c2cncn2-c2ccc(F)cc2)cc1Cl,5.23%
12,O=S(=O)(Nc1nc2ccccc2nc1NCCN1CCOCC1)c1cccc(Cl)c1,8.11%
13,O=C(Cn1c(=O)c(C(F)(F)F)nc2ccccc21)N1CCC2(CC1)OCCO2,-0.212%
14,O=c1c2ccccc2nc(CSc2ncnc3nc[nH]c23)n1-c1cccc(C(F)(F)F)c1,-2.15%
15,CCn1c(CCc2ccccc2)nnc1SCC(N)=O,13.3%
16,N=c1c2c(-c3ccccc3)c(-c3ccccc3)n(Cc3ccco3)c2ncn1Cc1ccccc1,-4.13%
17,O=C(Nc1ccc2oc(-c3ccncc3)nc2c1)c1ccccc1F,7.55%
18,O=C(CCc1ccccc1)N1CCN(c2ccc([N+](=O)[O-])cc2)CC1,-67.4%
19,COc1ccc(/C=N/NC(=O)c2ccc(C)cc2)cc1CN1CCN(c2ccc(F)cc2)CC1,-27%
20,CCN(CC)CCn1nc2c3c(cccc3c1=O)-c1ccccc1-2,-50%
21,O=C(COc1ncnc2cc([N+](=O)[O-])ccc12)N(CCc1ccccc1)Cc1ccccc1,18.9%
22,CCOC(=O)C1=C(COC(=O)/C=C/c2cccc(Br)c2)NC(=O)NC1C (stereo not drawn),-7.77%
23,CN(C)c1ccc(C(CNC(=O)c2ccco2)N2CCCC2)cc1 (stereo not drawn),13.2%
24,CC(=O)c1cccc(CN2CCC(CO)(CCOc3ccccc3)CC2)c1,-3.07%
